In PubChem BioAssay (Tox21):
Inconclusive results are not listed. A call without a number means that no potency is given here. A number with no mark means an inactive call. Active and inactive are the calls of the source. Unless noted, calls follow the shape of the dose curve; as a rule, active = well fitted curve in the direction sought with a large enough effect in the repeat runs; inconclusive = weak or mixed curves; inactive = no such curve, though single readings can be large; an effect the other way counts as inactive or inconclusive.

What was measured:
[1] = target: Luciferin 4-monooxygenase (Photinus pyralis) (UniProt P08659); experiment: qHTS assay to identify small molecule inhibitors of firefly luciferase (AID 1224835); also: nearly all actives have a fitted effect of over 25% in size; also: potency is read from the fitted curve at half-maximal effect; conditions: purified P. pyralis luciferase, luminescence inhibition; series mostly up to 115 µM
Sequence of Luciferin 4-monooxygenase (Photinus pyralis) (P08659 whole entry, looked up): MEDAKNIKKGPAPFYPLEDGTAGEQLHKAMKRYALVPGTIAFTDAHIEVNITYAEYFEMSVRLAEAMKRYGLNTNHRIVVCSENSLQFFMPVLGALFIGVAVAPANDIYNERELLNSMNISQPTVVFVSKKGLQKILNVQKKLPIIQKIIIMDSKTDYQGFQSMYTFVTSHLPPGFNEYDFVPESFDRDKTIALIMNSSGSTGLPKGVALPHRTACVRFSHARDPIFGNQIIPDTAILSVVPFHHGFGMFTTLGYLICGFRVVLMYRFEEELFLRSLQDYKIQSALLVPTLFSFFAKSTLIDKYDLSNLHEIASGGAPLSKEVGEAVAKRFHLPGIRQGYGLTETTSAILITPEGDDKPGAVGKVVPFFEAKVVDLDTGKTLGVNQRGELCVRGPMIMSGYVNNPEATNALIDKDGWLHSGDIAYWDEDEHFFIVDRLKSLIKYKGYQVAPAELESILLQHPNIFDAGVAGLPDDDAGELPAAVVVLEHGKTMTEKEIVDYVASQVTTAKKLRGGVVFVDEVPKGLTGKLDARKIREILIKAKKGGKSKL
Method in brief: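 Biochemical qHTS: compounds run as interplate titrations against purified firefly enzyme, with D-luciferin and ATP each at its KM concentration. Light output recorded by CCD imaging.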

[2] = qHTS assay to identify small molecule agonists of the constitutive androstane receptor (CAR) signaling pathway - cell viability counter screen (AID 1224836); conditions: HepG2-CYP2B6-hCAR viability, CellTiter-Fluor, 23 h, PK11195 added to every well; series mostly up to 92.4 µM; also: nearly all actives have a fitted effect of over 45% in size; also: potency is read from the fitted curve at half-maximal effect
Method in brief: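 Multiplexed viability check: HepG2-CYP2B6-hCAR cells, 15-point compound dosing, 0.75 uM PK11195 final, 23 h at 37 C, CellTiter-Fluor fluorescence.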

[3] = qHTS assay to identify small molecule antagonists of the constitutive androstane receptor (CAR) signaling pathway - cell viability counter screen (AID 1224837); conditions: HepG2-CYP2B6-hCAR viability, CellTiter-Fluor, 23 h, co-treated with 50 nM CITCO; series mostly up to 92.4 µM; also: nearly all actives have a fitted effect of over 45% in size; also: potency is read from the fitted curve at half-maximal effect
Method in brief: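 Using CellTiter-Fluor, viability is scored in HepG2 cells stably carrying hCAR and a 2.2kb CYP2B6 reporter after 23 hr compound exposure across 15 concentrations, with CITCO present at 50 nM.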

[4] = target: Nuclear receptor subfamily 1 group I member 3 (Homo sapiens) (UniProt Q14994); experiment: qHTS assay to identify small molecule antagonists of the constitutive androstane receptor (CAR) signaling pathway (AID 1224838); conditions: HepG2-CYP2B6-hCAR luciferase, CITCO-stimulated, 24 h; series mostly up to 92.4 µM;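 also: HepG2 cells stably expressing hCAR with CYP2B6 luciferase reporter stimulated by CITCO; nearly all actives have a fitted effect of over 40% in size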; also: potency is read from the fitted curve at half-maximal effect
Sequence of Nuclear receptor subfamily 1 group I member 3 (Homo sapiens) (Q14994 whole entry, looked up): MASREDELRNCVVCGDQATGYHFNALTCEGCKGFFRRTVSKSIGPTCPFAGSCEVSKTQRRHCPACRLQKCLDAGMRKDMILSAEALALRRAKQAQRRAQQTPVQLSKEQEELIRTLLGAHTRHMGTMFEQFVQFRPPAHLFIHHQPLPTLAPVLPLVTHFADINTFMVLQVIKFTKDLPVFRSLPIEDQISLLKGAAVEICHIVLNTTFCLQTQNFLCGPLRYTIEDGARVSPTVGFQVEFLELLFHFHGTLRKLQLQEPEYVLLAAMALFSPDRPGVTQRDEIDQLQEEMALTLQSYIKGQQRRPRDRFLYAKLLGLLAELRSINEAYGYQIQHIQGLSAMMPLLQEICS
Method in brief: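 Reporter luminescence was quantified after 24 h exposure of hCAR/CYP2B6-2.2kb double-stable HepG2 cells to compounds at 15 concentrations in the presence of 50 nM CITCO final.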

[5] = target: Nuclear receptor subfamily 1 group I member 3 (Homo sapiens) (UniProt Q14994); experiment: qHTS assay to identify small molecule agonists of the constitutive androstane receptor (CAR) signaling pathway (AID 1224839); conditions: HepG2 hCAR CYP2B6-luciferase, agonist mode, 24 h; series mostly up to 92.4 µM;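 also: HepG2 cells stably carrying human CAR and a CYP2B6 luciferase reporter; nearly all actives have a fitted effect of over 15% in size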
Method in brief: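 Using human hepatoma HepG2 cells engineered with hCAR and a CYP2B6-2.2kb reporter, 15-concentration compound series were incubated 24 h alongside PK11195 at 0.75 uM final, with luminescence quantified afterwards.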

[6] = qHTS assay to identify small molecule antagonists of the estrogen related receptor signaling pathway with the pleiotropic PPARgamma coactivator (PGC) from Tox21 10K library - cell viability counter screen (AID 1224840; active = well fitted cell-killing curve with a large enough effect in the repeat runs, not every such curve was filed as active; also: nearly all actives have a fitted effect of over 40% in size; also: potency is read from the fitted curve at half-maximal effect); conditions: PGC/ERR reporter cells viability, CellTiter-Fluor, 17.5 h; series mostly up to 92.4 µM
Method in brief: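 Here the PGC/ERR cells serve as a cytotoxicity control: they are exposed to compounds for 17.5 hours at 37 C, and live-cell signal is quantified using CellTiter-Fluor fluorescence.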

[7] = target: Thyrotropin receptor (Homo sapiens) (UniProt P16473); experiment: qHTS assay to identify small molecule agonists of the thyroid stimulating hormone receptor (TSHR) signaling pathway (AID 1224843; calls by dose curve; also: nearly all actives have a fitted effect of over 45% in size); conditions: TSHR-HEK293 cells, cAMP HTRF, agonist mode, 30 min; series mostly up to 92.4 µM
Sequence of Thyrotropin receptor (Homo sapiens) (P16473 whole entry, looked up): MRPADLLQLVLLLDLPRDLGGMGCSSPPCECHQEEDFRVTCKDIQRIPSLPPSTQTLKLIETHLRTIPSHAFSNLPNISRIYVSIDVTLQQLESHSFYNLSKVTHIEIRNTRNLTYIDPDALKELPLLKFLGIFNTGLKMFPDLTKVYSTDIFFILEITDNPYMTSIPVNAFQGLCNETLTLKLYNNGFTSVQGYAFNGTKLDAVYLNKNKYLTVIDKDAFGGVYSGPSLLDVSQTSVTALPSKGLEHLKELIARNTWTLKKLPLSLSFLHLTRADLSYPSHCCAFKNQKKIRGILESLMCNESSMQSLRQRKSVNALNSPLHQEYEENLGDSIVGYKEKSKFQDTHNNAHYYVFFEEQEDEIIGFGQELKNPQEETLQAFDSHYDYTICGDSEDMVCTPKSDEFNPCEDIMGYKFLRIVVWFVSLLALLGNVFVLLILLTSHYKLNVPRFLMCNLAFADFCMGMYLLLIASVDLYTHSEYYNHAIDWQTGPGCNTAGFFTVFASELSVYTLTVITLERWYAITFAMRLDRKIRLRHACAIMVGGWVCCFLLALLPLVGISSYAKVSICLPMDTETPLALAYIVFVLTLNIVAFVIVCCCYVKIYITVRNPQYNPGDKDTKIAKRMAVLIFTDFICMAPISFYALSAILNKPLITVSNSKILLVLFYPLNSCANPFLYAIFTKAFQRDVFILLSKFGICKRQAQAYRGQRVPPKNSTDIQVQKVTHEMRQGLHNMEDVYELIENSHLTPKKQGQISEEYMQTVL
Method in brief: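 TSHR-HEK293 cells in agonist mode, 30 min room-temperature step, then cAMP measured by competitive HTRF (cAMP-d2 with anti-cAMP cryptate) after 1 h at room temperature. Tested at 15 concentrations in triplicate.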

[8] = qHTS assay to identify small molecule agonists of the hypoxia (HIF-1) signaling pathway - cell viability counter screen (AID 1224844; calls by dose curve; also: nearly all actives have a fitted effect of over 50% in size); conditions: HRE-bla ME-180 viability, CellTiter-Glo luminescence, 17 h; series mostly up to 76.8 µM
Method in brief: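 Multiplexed with the HRE beta-lactamase assay, this viability read used CellTiter-Glo luminescence (30 min, RT) on HRE-bla ME-180 cells treated 17 hrs with compounds in 0.5% dialyzed FBS medium.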

[9] = qHTS assay to identify small molecule antagonists of the estrogen related receptor signaling pathway with the pleiotropic PPARgamma coactivator (PGC) from Tox21 10K library (AID 1224841; call rule not given here; also: actives are mostly falling curves and most rising ones were filed inactive; nearly all actives have a fitted effect of over 50% in size); conditions: PGC/ERR reporter cell line, ONE-Glo luciferase, 18 h; series mostly up to 92.4 µM
Method in brief: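 Each well held 2,000 PGC/ERR cells, pre-incubated six hours (37 C, 5% CO2). Test substances in DMSO were added by pin tool and left for 18 h at 37 C before luciferase detection by One-Glo.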

[10] = qHTS assay to identify small molecule agonists of the estrogen related receptor signaling pathway with the pleiotropic PPARgamma coactivator (PGC) from Tox21 10K library (AID 1224842); conditions: PGC/ERR reporter cell line, luciferase ONE-Glo, 18 h; series mostly up to 92.4 µM; also: nearly all actives have a fitted effect of over 15% in size
Method in brief: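 PGC/ERR reporter cell line, 2,000 cells per well, incubated 6 h at 37 C before 23 nL compound in DMSO was added. After 18 h at 37 C, One-Glo luminescence read following 30 min at room temperature.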

Compound | Potency [1] | Potency [2] | Potency [3] | Potency [4] | Potency [5] | Potency [6] | Potency [7] | Potency [8] | Potency [9] | Potency [10]
O=C1OC[C@H](Cc2cccc(O)c2)[C@H]1Cc1cccc(O)c1 | inactive | inactive | inactive | inactive | inactive | inactive | inactive | inactive | – | –
O=S(=O)(O)CO | inactive | inactive | inactive | inactive | inactive | inactive | inactive | inactive | – | –
Oc1cccc2[nH]ccc12 | inactive | inactive | inactive | inactive | inactive | inactive | inactive | inactive | – | –
O=C1NC(=O)c2cccc3cccc1c23 | inactive | inactive | inactive | inactive | inactive | inactive | inactive | inactive | – | –
CC(C(=O)O)c1ccc(C(=O)c2cccs2)cc1 (stereo not given) | inactive | inactive | inactive | inactive | inactive | inactive | inactive | inactive | – | –
CCCCCCC(O)CCCCCCCCCCC(=O)OC (stereo not given) | inactive | inactive | inactive | inactive | inactive | inactive | inactive | inactive | – | –
C=CCOC(=O)COCCC(C)C | inactive | inactive | inactive | inactive | inactive | inactive | inactive | inactive | – | –
CC1CCCC(=O)C1=O (stereo not given) | inactive | inactive | inactive | inactive | inactive | inactive | – | inactive | – | –
CS(=O)(=O)c1ccc([C@@H](C[C@H]2CCC(=O)C2)C(=O)Nc2cnccn2)cc1Cl | inactive | inactive | inactive | inactive | inactive | inactive | inactive | inactive | – | –
CCOCCC(=O)OCC | inactive | inactive | inactive | inactive | inactive | inactive | – | inactive | – | –
CC1=C2[C@@H]([C@H](C)CC[C@H]2/C=C(\C)C(=O)O)[C@H](O)C1 | inactive | inactive | inactive | inactive | inactive | inactive | inactive | inactive | – | –
CO[C@@H]1[C@@H](OC)[C@H](C)[C@@](O)(CC(=O)O)O[C@H]1[C@H](C)[C@H]1O[C@@]2(CC[C@@](C)([C@H]3CC[C@@](C)([C@@H]4O[C@@H]([C@H]5O[C@](C)(O)[C@H](C)C[C@@H]5C)C[C@@H]4OC4C[C@H](OC)[C@@H](OC)[C@H](C)O4)O3)O2)C[C@H](O)[C@H]1C (stereo not given in full) | inactive | 5.31 µM (active) | 4.73 µM (active) | 9.44 µM (active) | – | 0.75 µM (active) | – | – | – | –
O=C(O)CNC(=O)c1ccccc1I | inactive | inactive | inactive | inactive | inactive | inactive | inactive | inactive | – | –
COC(=O)Nc1nc2ccc(C(=O)C3CC3)cc2[nH]1 | 19.5 µM (active) | inactive | inactive | – | – | inactive | inactive | – | – | –
C[C@@H]1C[C@H]2[C@@H]3CCC4=CC(=O)C=C[C@]4(C)[C@@]3(F)[C@@H](O)C[C@]2(C)[C@@]1(O)C(=O)COP(=O)(O)O | inactive | inactive | inactive | – | – | inactive | inactive | inactive | – | –
CC(=O)c1ccc[nH]1 | inactive | inactive | inactive | – | – | inactive | inactive | inactive | – | –
CCC1CCC(CCC(=O)O)C1 (stereo not given) | inactive | inactive | – | inactive | inactive | inactive | inactive | – | inactive | inactive
Cc1cn([C@H]2C[C@H](F)[C@@H](CO)O2)c(=O)[nH]c1=O | inactive | inactive | – | inactive | inactive | inactive | inactive | – | – | –
